PubChem BioAssay AID504333 (National Center for Advancing Translational Sciences (NCATS), 2011)
The whole screen tested about 360,000 compounds, of which about 16,000 (4.4%) were called active. About 9% were inconclusive and are not listed. The sample holds actives, similar compounds and a random draw of the others, so the mix is not that of the screen. Values without a mark were called inactive. Calls come from the whole dose curve; as a rule, active = well fitted inhibition curve with a large enough effect; inconclusive = small, poorly fitted or top-dose-only effect; inactive = no such curve, though single readings can be large or run the other way.

Biological target: Bromodomain adjacent to zinc finger domain protein 2B (Homo sapiens) (UniProt Q9UIF8)
Sequence (Q9UIF8 whole entry, looked up, the tested form may be a part): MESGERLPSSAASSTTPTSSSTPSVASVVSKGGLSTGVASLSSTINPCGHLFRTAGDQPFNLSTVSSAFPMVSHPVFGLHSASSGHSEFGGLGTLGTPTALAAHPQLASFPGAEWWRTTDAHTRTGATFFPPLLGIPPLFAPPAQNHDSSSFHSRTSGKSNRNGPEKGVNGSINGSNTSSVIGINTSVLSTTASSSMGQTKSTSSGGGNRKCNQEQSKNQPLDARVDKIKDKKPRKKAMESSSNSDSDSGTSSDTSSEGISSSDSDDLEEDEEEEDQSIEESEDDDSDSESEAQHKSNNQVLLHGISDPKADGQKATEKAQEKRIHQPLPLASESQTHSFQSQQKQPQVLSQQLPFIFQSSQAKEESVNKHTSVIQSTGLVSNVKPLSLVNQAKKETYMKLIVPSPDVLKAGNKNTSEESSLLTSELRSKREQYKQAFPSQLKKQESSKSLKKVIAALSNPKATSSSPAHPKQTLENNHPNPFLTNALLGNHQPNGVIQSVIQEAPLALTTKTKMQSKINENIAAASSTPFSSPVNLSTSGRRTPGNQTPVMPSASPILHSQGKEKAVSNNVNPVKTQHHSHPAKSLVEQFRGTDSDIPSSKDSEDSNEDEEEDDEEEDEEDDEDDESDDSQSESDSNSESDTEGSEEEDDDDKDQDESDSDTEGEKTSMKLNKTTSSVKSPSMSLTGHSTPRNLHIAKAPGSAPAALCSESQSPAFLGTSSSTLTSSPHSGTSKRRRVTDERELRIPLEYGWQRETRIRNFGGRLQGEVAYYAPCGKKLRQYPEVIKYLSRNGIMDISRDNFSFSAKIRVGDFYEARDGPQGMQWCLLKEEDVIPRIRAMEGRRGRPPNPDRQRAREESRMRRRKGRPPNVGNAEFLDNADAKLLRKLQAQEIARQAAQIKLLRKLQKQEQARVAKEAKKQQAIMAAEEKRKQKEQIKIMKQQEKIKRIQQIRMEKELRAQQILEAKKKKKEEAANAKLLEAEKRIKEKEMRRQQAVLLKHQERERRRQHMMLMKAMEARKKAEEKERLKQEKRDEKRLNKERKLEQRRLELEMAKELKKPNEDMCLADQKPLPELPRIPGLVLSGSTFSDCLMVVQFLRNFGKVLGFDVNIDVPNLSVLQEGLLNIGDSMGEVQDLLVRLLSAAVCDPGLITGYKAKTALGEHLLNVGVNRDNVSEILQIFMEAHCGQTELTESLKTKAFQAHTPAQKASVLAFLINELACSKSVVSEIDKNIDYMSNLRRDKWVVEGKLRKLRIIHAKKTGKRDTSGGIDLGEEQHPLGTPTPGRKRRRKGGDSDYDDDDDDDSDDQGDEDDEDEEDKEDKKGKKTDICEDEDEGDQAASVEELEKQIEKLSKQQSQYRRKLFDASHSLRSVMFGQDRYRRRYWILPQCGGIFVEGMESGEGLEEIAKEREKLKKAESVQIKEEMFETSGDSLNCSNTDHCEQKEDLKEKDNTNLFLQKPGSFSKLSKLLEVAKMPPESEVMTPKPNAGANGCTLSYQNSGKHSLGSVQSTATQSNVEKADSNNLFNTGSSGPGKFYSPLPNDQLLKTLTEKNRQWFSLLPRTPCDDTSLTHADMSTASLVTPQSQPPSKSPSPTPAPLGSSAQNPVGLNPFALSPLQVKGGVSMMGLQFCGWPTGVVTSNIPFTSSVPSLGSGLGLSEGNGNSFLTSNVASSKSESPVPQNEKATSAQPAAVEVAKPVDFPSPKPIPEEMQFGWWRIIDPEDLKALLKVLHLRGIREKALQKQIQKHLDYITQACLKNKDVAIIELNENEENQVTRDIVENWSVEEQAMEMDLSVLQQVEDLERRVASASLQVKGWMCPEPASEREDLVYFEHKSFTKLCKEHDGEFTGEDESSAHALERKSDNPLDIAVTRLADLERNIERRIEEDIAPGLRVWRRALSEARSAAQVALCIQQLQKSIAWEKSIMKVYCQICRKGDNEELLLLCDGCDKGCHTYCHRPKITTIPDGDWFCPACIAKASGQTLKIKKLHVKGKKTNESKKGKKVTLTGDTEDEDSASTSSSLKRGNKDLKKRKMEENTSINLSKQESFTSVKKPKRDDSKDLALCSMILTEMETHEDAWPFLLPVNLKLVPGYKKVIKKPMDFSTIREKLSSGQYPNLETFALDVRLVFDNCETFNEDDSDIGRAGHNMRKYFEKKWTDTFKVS
Test: qHTS Assay for Inhibitors of BAZ2B; note: nearly all actives have a fitted effect of over 60% in size
Conditions: AlphaScreen BAZ2B-H3K14Ac peptide displacement; series mostly up to 114 µM; activity change, negative = inhibition: at the top concentration
Procedure, shortened: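 Protein-peptide AlphaScreen: BAZ2B 50 nM, b-H3K14Ac 50 nM, 1x PBS pH 7.4 + 0.01% Tween-20. Preincubation 30 min RT; cpd 30 min RT (top 110 uM); beads 20 min RT, light-protected.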
% is set by controls: 0 for no effect and ±100 for the full control effect; potency is the fitted concentration of half-maximal effect.

SMILES	activity change, negative = inhibition	Potency
CCOC(=O)c1csc(NC(=O)Nc2cccc(OC)c2)n1	-4.77%	
CCOC(=O)c1ccc(NC(=O)C2CC(=O)NC(=Nc3ccc(C)c(C)c3)S2)cc1 (stereo unspecified)	-0.662%	
CC(C)C(=O)Nc1nc2c(s1)CC(C(C)(C)C)CC2 (stereo unspecified)	1.19%	
CC1=C(C(=O)N2CCN(c3cccc(C(F)(F)F)c3)CC2)C2(CCCCC2)OC1=O	-9.34%	
COc1cccc(/C=C2\SC(=N)N(c3ccc(F)cc3)C2=O)c1	-26.3%	
CN(C)[C@@H]1C(=O)C(C(N)=O)=C(O)[C@@]2(O)C(=O)C3=C(O)c4c(O)ccc(Cl)c4[C@@H](O)[C@H]3C[C@@H]12		10 µM (active)
COc1ccc(-c2nn3c(=O)cc(CN4CCN(C(=O)c5ccc(OC)c(OC)c5)CC4)nc3s2)cc1	1.38%	
O=C(c1ccc(S(=O)(=O)N2CCOCC2)cc1)N1CCN(c2ccccc2)CC1	-2.71%	
Cc1cccc(NC(=O)C2CCCN2S(=O)(=O)c2cccc3nsnc23)c1C (stereo unspecified)	-17.8%	
O=C(CNS(=O)(=O)c1cccs1)N1CCN(c2ccccc2Cl)CC1	0.355%	
CCOC(=O)CNC(=O)N1c2ccccc2Sc2ccccc21	1.76%	
Cc1ccccc1NC(=O)Cn1c(=O)n(CCCCC(=O)NCc2ccccc2Cl)c(=O)c2ccccc21	1.21%	
CCOC(=O)C1CCCN(C(=O)c2ccc(-n3ccc4ccccc43)s2)C1 (stereo unspecified)	50%	
COC(=O)c1cc(NC(=O)c2cnc(SC)nc2-c2ccccc2)cc(C(=O)OC)c1	2.05%	
CN=C1S/C(=C\c2c(OC)cc(OC)cc2OC)C(=O)N1C	-0.785%	
CCN(CC(=O)Nc1cc(Cl)ccc1C)C(=O)CSCc1ccc(C)cc1	7.16%	
O=S(=O)(N/N=C\c1cccn1-c1ccccc1)c1ccc2ccccc2c1		35.5 µM (active)
Cc1cccc(C)c1-n1c(C)cc(/C=C2\C(=O)NN(c3ccccc3)C2=O)c1C		14.1 µM (active)
CCOc1ccc(C(=O)c2cn(Cc3ccc(F)cc3)c3ccc(F)cc3c2=O)cc1	-19.7%	
CCn1c(SCC(=O)c2ccc3ccccc3c2)nnc1-c1cccs1	-3.48%	
CCCNC(=O)c1ccc(Cn2c(SCC(N)=O)nc3ccccc3c2=O)cc1	0.549%	
COc1ccc(C(=O)/C=C/c2cccnc2)c(OC)c1	2.6%	
O=C(CNC(=O)c1cccnc1)N/N=C/c1cccnc1	-15.3%	
CSc1ccc(CCNC(=O)c2cc(C)nc3c2c(C)nn3-c2cccc(F)c2)cc1	17.5% [at 57.1 µM]	
Cc1cc(OCCCN2CCN(Cc3ccccc3)CC2)ccc1[N+](=O)[O-]		17.8 µM (active)
CC(C)c1ccc(C2C(C(=O)c3ccco3)=C(O)C(=O)N2CC2CCCO2)cc1 (stereo unspecified)	-25.4%	

SMILES	activity change, negative = inhibition	Potency
COCCNC(=O)c1ccc2c(c1)N(Cc1cccc(Cl)c1)C(=O)c1ccccc1S2(=O)=O	6.11%	
O=C(/C=C/c1ccccc1)N1CCN(Cc2cc(=O)n3nc(-c4ccccc4F)sc3n2)CC1	3.61%	
O=C(NNc1c2ccccc2nc2ccccc12)c1cc2ccccc2cc1O		8.91 µM (active)
COCCN1C(=O)N[C@@H](c2ccccc2)C(C(=O)OC)=C1C	-4.69%	
Cc1nnc(N/N=C/c2ccccn2)[nH]c1=O		39.8 µM (active)
COc1ccc2c(c1)c(N1CCCC1=O)c(C(=O)Nc1ccc(OC)c(Cl)c1)n2C	-34.8%	
O=[N+]([O-])c1cccc(/C=N/Nc2ncc(Br)cn2)c1	10.5%	
O=Cc1c(N2CCN(c3cccc(Cl)c3)CC2)nc2ccccn2c1=O	-33.1%	
COc1cccc(NC(=O)C2CCN(c3cc(C)nc4c(-c5ccc(Cl)cc5)c(C)nn34)CC2)c1	-5.79%	
C/C=C(/C)C(=O)Nc1cccc(C2=NOC3(C2)C[C@@H](C(N)=O)N(C(=O)C2(C)CC2)C3)c1 (stereo partly specified)	5.04%	
C/C(=N\NC(=S)Nc1ccc(C)cc1)c1cc2ccccc2o1		56.2 µM (active)
Cc1oc2ncnc(N3CCCCC3)c2c1C(=O)N1CCN(c2cccc(Cl)c2)CC1	-16.4% [at 57.1 µM]	
COc1cccc(C2Nc3cccc4cccc(c34)N2)c1		35.5 µM (active)
CC(C)(C)c1ccc(OC2=CS(=O)(=O)c3ccccc32)cc1	3.61%	
COc1ccc(C(=O)c2c(C)c(CCC#N)n3ccccc23)c(OC)c1	-17.9%	
Cc1cc2nc(C)n(CCCNC(=O)Nc3ccccc3)c2cc1C	5.12%	
O=C(CSc1nccn1Cc1ccc(Cl)cc1)NCc1ccccc1	-25.4%	
O=C1C(Cc2ccc(O)cc2)NC(=S)N1Cc1ccccc1 (stereo unspecified)	-1.83%	
Cc1cc(C)cc(N)c1	0.691%	
CC(=O)n1c(C=Nc2ccccc2)c(O)c2ccccc21	34.9%	
Cc1cccc(N2CCN(C3=C(c4ccccc4)C(=O)c4ccccc43)CC2)c1C		2.24 µM (active)
COc1ccc(C2=CC(c3ccccc3Cl)n3nc(-c4ccc(Cl)cc4)nc3N2)cc1 (stereo unspecified)	-5.56%	
COc1ccc(CCNC(=O)C(=O)NCC2OCCN2S(=O)(=O)c2ccc(F)cc2)cc1OC (stereo unspecified)	-2.74%	
CCOc1ccc(N(Cc2ccccc2)C(=O)c2nc(S(C)(=O)=O)ncc2Cl)cc1	-21.6%	
O=C(NC1CC(=O)N(c2ccc(F)cc2)C1)c1ccc(S(=O)(=O)N2CCCC2)cc1 (stereo unspecified)	-0.208%	
